Source: PubChem
Shown are actives, neighbours in structure and some others; about 4.9% of the full set was active somewhere.
Platelet DG rel: platelet dense granule release activity. 300,000 tested, 0.22% active. AID 1663. inhibition, %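 (compounds screened at 7.5 µM in platelet-rich plasma)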. human platelet-rich plasma, SFLLRN dense granule ATP release, luminescence;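 active = mean replicate score, as percent of positive control, at or above 50; inconclusive = mean below 50 but at least one replicate at or above 50; inactive = mean and every replicate below 50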
HSF1 activator: increases HSF-1 driven luciferase reporter signal; 300,000 tested, 1.7% active; NIH3T3-HGL HSF-1 luciferase reporter, MG132, 8 h; 100% = twice DMSO control signal; activation, % at 9 µM;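 active = mean replicate activation of at least 50% with a set share of replicates each reaching 50%; inconclusive = only one of those two conditions met; inactive = mean below 50% and too few replicates reaching it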;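 also: 0% = median of the neutral control wells and 100% = twice that signal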
dFosB activator: mouse delta FosB homodimer activation; activation, % at 25 µM; purified delta FosB, TAMRA-CDK5 oligo fluorescence polarization; percent of positive-control signal above neutral wells; AID 493131; 340,000 tested, 0.99% active;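 active = mean activation above about 17%, with every replicate also reaching it, limit read from the data, passing the limit was not always enough; inconclusive = only one of the two conditions met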
Target sequence (P13346 whole entry, looked up): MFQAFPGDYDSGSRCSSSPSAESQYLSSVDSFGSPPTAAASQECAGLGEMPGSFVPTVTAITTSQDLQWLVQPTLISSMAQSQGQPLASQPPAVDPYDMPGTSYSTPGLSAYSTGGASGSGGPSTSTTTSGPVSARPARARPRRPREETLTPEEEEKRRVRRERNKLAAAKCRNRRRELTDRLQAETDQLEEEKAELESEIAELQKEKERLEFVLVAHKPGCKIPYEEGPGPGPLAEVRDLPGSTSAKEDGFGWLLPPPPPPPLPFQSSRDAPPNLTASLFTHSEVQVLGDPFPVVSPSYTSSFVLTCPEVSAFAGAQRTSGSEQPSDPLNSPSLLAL
HSF1 inhib: HSF1 inhibition. activity change, negative = inhibition, % at 7.5 µM (by protocol). 300,000 tested, 0.77% active. NIH3T3-HGL HSE-luciferase, MG132-induced, luminescence 8 h; hits give low values;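 active = more than half of replicate wells show activity change below -50%, luminescence cut by over half; inconclusive = some wells, but at most half, below -50%; inactive = no replicate well below -50%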;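 also: luciferase reports HSF-1 transcriptional activity via heat shock element; 0% = median of DMSO wells and -100% = zero luminescence signal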
MPTP block: blocks calcium-induced mitochondrial swelling; isolated mouse mitochondria, Ca2+ swelling absorbance, 30 min; inhibition, % at 10 µM; 360,000 tested, 1.4% active; AID 602449;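 active = inhibition of 50% or more, scaled per plate between neutral and stimulator controls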;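 also: 0% = DMSO wells given calcium and 100% = 1 mM EGTA wells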
HSP90 refold inh: inhibitors of HSP90 luciferase refolding in rabbit reticulocyte lysate. luciferase refolding luminescence, 3 h. inhibition, % at 5.6 µM. 290,000 tested, 0.91% active. AID 1789;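 active = inhibition above the screen-wide mean plus 3 SD, computed separately per campaign, cut at about 16% in these data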;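 also: 0% = DMSO wells and 100% = 60 µM geldanamycin wells; inhibitors lower the luminescence because luciferase stays unfolded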
Rh123 counter: membrane potential counter-screen of mitochondrial pore inhibitors | shares compounds with MPTP block | isolated mitochondria, Rhodamine 123 fluorescence | inhibition, % at 10 µM | 5,000 tested, 78% active | AID 624504; in the data active = inhibition above about 22%;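 also: 0% = DMSO vehicle and 100% = positive control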
MPTP abs DR: dose response confirmation of mitochondrial permeability transition pore inhibitors | shares compounds with MPTP block | isolated mitochondria swelling, absorbance | IC50, µM | 780 tested, 58% active | AID 651561; in the data active = IC50 below about 20 µM
MPTP counter DR: counter-screen for mitochondrial permeability transition pore inhibitors, dose response. IC50, µM. shares compounds with MPTP block. isolated mitochondria counterscreen, fluorescence read-out. 780 tested, 49% active; in the data active = IC50 below about 80 µM
* = called active by the depositor; ? = inconclusive; . = no result shown.

SMILES | Platelet DG rel | HSF1 activator | dFosB activator | HSF1 inhib | MPTP block | HSP90 refold inh | Rh123 counter | others
Cc1ccc(CS(=O)Cc2ccc(C(=O)N3CCN(C4CCCCC4)CC3)o2)cc1 (stereo unspecified) | -6 | -21 | -11 | -1 | 0 | 4 | .
CC(C)(C)c1ccc(C(=O)Nc2cccc([N+](=O)[O-])c2)cc1 | -1 | 34 | 4 | 11 | 95* | 0 | 85*
COc1ccc(CCNC(=O)C2CCCN(Cc3nc(-c4ccccc4C)oc3C)C2)cc1OC (stereo unspecified) | 2 | 72* | -1 | 29 | 59* | 6 | 8 | MPTP abs DR=18*;MPTP counter DR=35*
N#CC1=C(N)NC(SCc2ccc(Br)cc2)=C(C#N)C12CCCCC2 | 0 | 20 | -5 | 12 | 92* | 4 | 79*
CC(Cc1cccs1)NC(=O)Nc1ccc(Cl)c(Cl)c1 (stereo unspecified) | 12 | 24 | -6 | 21 | 96* | 1 | 94*
CCCCCCOc1ccc(/C(C)=N/NC2=NCCN2)cc1 | -2 | 6 | -2 | 8 | 94* | 1 | -2
C=CCc1c(C)nc(-c2ccccc2)nc1Nc1ccccc1O | 6 | . | -1 | . | 60* | -6 | 63*
COc1cc(NC(=S)NCCC(c2ccccc2)c2ccccc2)cc(OC)c1 | -6 | 1 | -5 | 0 | 78* | 4 | 92*
O=C(O)COc1ccc2occ(C(=O)c3ccccc3)c2c1 | . | -1 | -6 | -9 | 0 | 2 | .
CCCCNC(=O)Cn1c(=O)oc2cc(S(=O)(=O)N3CC(C)CC(C)C3)ccc21 (stereo unspecified) | -2 | 0 | 8 | 2 | 2 | -4 | .
Fc1ccc2nc(Nc3nc4c(F)cc(F)cc4s3)sc2c1 | 15 | 35 | 10 | 5 | 97* | 0 | 71*
Cn1c(=N)n(CC(=O)O)c2ccccc21 | -6 | -4 | -5 | 0 | 2 | 1 | .
CCOC(=O)C1CCCCN1C(=O)CCn1nnnc1CN1CCOCC1 (stereo unspecified) | -5 | 7 | 2 | -2 | 0 | -4 | .
CCOC(=O)c1c2c(n(C)c1C)C(=O)C(=O)c1ccc(Br)cc1-2 | 0 | 12 | 6 | 5 | 8 | 0 | .
COc1ccc(C2C(=O)c3ccccc3C2=Nc2ccc(Br)cc2)cc1 (stereo unspecified) | 1 | -12 | -6 | 4 | 90* | . | 50*
O=C(CCNC(=O)c1ccc([N+](=O)[O-])cc1)NCc1ccccc1 | . | . | 1 | . | -1 | . | .
COc1cc(/C=C2\SC(=S)N(NC(=O)c3ccc(O)c(OC)c3)C2=O)ccc1O | 1 | -2 | ? | 7 | 19 | -1 | .
O=S(=O)(Nc1nc2ccccc2nc1Nc1cccc(S(=O)(=O)N2CCCCC2)c1)c1ccccc1 | -3 | 101* | -12 | 70 | 55* | -2 | 44*
O=C(/C=C/c1ccc(Cl)c([N+](=O)[O-])c1)Nc1ccc(N2CCCC2)c(Cl)c1 | 17 | -2 | -1 | 8 | 76* | -1 | 40*
COc1c(Br)cc([N+](=O)[O-])c(OC)c1C(=O)NC(=O)Nc1cc(Cl)cc(Cl)c1 | 6 | -6 | -6 | -11 | 83* | 6 | 85*
CC1=NNC(=O)C1Cc1ccccc1 (stereo unspecified) | -1 | 11 | . | 1 | 1 | . | .
O=C(Nc1ccc(Cl)cc1)C1=Cc2cc(Cl)ccc2OC1 | 25 | -9 | 5 | -14 | 99* | 3 | 113*
Cc1nn(CC(=O)Nc2sc3c(c2C#N)CCC(C(C)(C)C)C3)c(C)c1[N+](=O)[O-] (stereo unspecified) | 3 | -3 | -9 | -15 | 81* | 4 | 32*
COc1cc(/C=C2\SC(=O)N(CCN)C2=O)ccc1OS(=O)(=O)c1cc(C)ccc1C | 7 | 4 | -39 | 11 | 82* | 5 | -24 | MPTP abs DR=7.5*;MPTP counter DR=29*
CC(C)COc1ccc(C(=O)OC2CC(C)(C)OCC2CN(C)C)cc1 (stereo unspecified) | 2 | 18 | -3 | -2 | 68* | -1 | -8 | MPTP abs DR=12*;MPTP counter DR=>80
Fc1ccc(NC(=S)Nc2cccnc2)cc1Cl | 3 | 19 | -3 | 14 | 101* | -5 | 92*
Cc1ccc(/C(=N/Nc2nc3ccccc3s2)C2=C(O)c3ccccc3C2=O)cc1 | 5 | -11 | -10 | -8 | 90* | 3 | 71*
CCCCOC(=O)c1ccc(NC(=O)C(=O)NCCN(C)C)cc1 | 4 | 8 | -6 | 2 | -4 | -3 | .
